In the supplement of paper PMC6555819:

tested on: VDR:RXRa (NR concentration 270 nM, RXRa partner concentration 90 nM); assay: PBM binding z-score (relative to random genomic background probes); higher = stronger binding; sequences stand for … in GC…GCGATTGACAGCGTAGAATGAAGG
Experimental: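 Protein-binding microarray (Agilent 4x180K custom design, double-stranded 60-nt probes: 5' GC cap, 34-nt variable region, 24-nt constant primer region; full probe sequence given). Purified or IVT nuclear receptor:RXRα heterodimers (3:1 NR:RXRα, mostly 270:90 nM) or homodimers were incubated for 1 h in PBS with 2% milk and no ligand, then detected with Alexa488 antibodies. Fluorescence from o1-orientation probes (~5 replicates averaged) was converted to z-scores against 500 random hg19 background probes. Variable regions are seed direct-repeat (DR0–DR5) sites, all their single-nucleotide variants and half-site ablations.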

Sequence	PBM binding z-score
CCATACAGGTGAGAAGGTAACTCAGCCTCGATTA	0.121
GATACAGGGTCGAGGCCAGAGTACGCGTATTGAT	1.41
CGTCCAAGTTCAAGGTAACGTAACAGAAAGCAGC	2.45
CCGACTGGGGCAAAGGTTACCAAACTCAGTACGA	1.91
TCTGCTAGGTCAACGATGGACAGCTAATCTGCTA	1.21
ATATGTAGGTTCTCGGGTCATTCAGTTTGCGCAT	5.04
AGTCAAAGTTCATCTAGGTAAGGTAAGATATGCT	4.6
ATATGTAGGTTACATCCGGGTCATTAAGGCTATG	4.54
TCATGTAGATCAACAGGAGGTTAAGAAAGATCGA	0.591
CAAACTAGGTCACCGGAAGGTCAAAGTGCGCATG	6.18
ATCGAAAGGTCGTGTGGTGAGTATACAGAAAGGC	3.66
CGTCCAAGGTCATCAGGTCAGTGAAAGCGACGTG	5.43
CGTCCAAGGTCATAGCAGGTCAGTGAAGACAGAT	5.93
TCTTGTATATCAGCAGGTTAAGAAAGCTGGCCAA	0.851
CAAACTAAGTCAAAGGTCAAAGTCGAGCCAACCA	5.35
GGAACGAGGGCTAGTTGATAGCAGAGTTTGATGG	-0.607
CTGGAAAGGTCGTGCTCAGGTGAGTATACCAAAC	3.1
AGAATGAGGTTACCAAAGATCGGGGAAACGCTTG	1.3
CCTACTGGGACAAAGGTCATTGATTCCAATGCTC	4.67
TCTTGTAGATCAACAGGAGGTTGAGAAAGATCGA	-0.025

Sequence	PBM binding z-score
GGAACGAGGGCATTCGAGTTGAAAGCATGGCGAT	3.59
ACTAGCAGGCCAAGGTTGGGTCACTCAAACAAAG	0.381
GCTACAGGGTCAAGGCCAGAGTACGCGTATTGAT	4.28
GCAAGTTGGTCAGTAAAAGGTCACACACCGGTCG	4.11
TATACAGGCTCAAAGGCCAGAGTACGAATGTCGA	-0.106
GTACGAAGGTGAATAGGTCGTTGATGAGTAGGCG	0.73
CCTACTGGGCCACGAAAGGTCATCGATTCAGTGA	4.24
ATCTCTAGGTAACCAAGTTCAGTGTATGCCGAAC	3.91
TCGAGTAGGTTAGGGGCATTGAGAATGGCGTCGA	0.491
TCATATAGTTAAATGCTAGGTGAAAGTCCGATCT	0.952
ATCTAAAGGTCGACGAGGTGAGTATACACCGTTT	5.21
CGAACTAGGCCAGAACAGGACAGTGAAGGATGAT	-0.283
TCTTGTAGCTCAATAGAGGTTAAGAAAGTGCGCT	1.32
TCGAGTAGGTTAGGGGCATTAAGAATGGCGTCGA	0.706
TGCATGAGGTTATAAGATCAGGGAACGTTGCAAA	1.01
CCAGACAGGGGAAAGGTAACTCAGTCTGGTACGC	-0.0821
CCGACTGGGGCATAAGGTAACCATAAGCCAGCCC	-0.407
TCTAGGAGGACACGAAAGGTCAGAGCTCGACATC	3.42
CCCTACGGGTCACTCCAGGTTATAGCATCGGAGT	4.12
TCGAGTAGGTTACCAATGAGGCATTCAGCTTTCT	-0.192
